# Assay results: PubChem BioAssay (NCATS)
# Results filed as inconclusive are left out. Where a call stands in place of a potency, no number is given. Activity calls are given as the source filed them. Unless noted, the call rests on the fitted dose curve; in most records, active means well fitted curve in the direction sought with a large enough effect in the repeat runs; inconclusive means weak or mixed curves; inactive means no such curve, though single readings can be large; an effect the other way counts as inactive or inconclusive.
# Experiments:
# [1] = A High-Content qHTS Against Drug Library for the Identification of Small Molecules that Inhibit DYT1 Early Onset Primary Dystonia-Associated Cell Pathology (AID 1645839; calls by dose curve)
# Procedure, shortened: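 Induced EGFP-delE TorsinA cells are imaged after 48 h of compound treatment. Punctate fusion-protein distribution gives the %pathology value, while nuclei counts flag toxicity. Wild-type EGFP-hTOR1A cells define the normal pattern.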
# [2] = target: Cytochrome P450 2C9 (Homo sapiens) (UniProt P11712); test: Cytochrome P450 family 2 subfamily C member 9 (CYP2C9) small molecule antagonists: luciferase biochemical (cell-free) qHTS assay (AID 1645842); further: nearly all actives have a fitted effect of over 55% in size; further: potency means the concentration at half of the fitted maximal effect
# Cytochrome P450 2C9 (Homo sapiens), sequence (P11712 whole entry, looked up): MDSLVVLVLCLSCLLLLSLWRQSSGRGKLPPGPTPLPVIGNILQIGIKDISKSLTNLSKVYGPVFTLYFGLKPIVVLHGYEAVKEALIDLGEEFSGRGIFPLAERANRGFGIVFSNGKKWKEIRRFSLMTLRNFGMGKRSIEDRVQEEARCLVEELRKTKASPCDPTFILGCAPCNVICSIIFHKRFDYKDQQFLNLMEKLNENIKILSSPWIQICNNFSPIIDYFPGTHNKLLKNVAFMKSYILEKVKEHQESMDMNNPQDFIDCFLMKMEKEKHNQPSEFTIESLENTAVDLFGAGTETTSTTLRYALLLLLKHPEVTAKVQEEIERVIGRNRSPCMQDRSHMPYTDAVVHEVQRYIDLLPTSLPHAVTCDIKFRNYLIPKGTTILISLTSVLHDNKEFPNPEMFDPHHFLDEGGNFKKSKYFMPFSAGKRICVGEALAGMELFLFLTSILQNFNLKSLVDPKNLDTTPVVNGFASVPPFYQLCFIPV
# Procedure, shortened: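 P450-Glo CYP2C9 system: proluciferin substrate with enzyme in mix containing 0.4% BSA, 10 min at room temperature, then NADPH regeneration solution added and incubated 1 h at 37C. Detection reagent stopped reaction; luminescence read after 20 min as RLU.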
# [3] = target: Cytochrome P450 2D6 (Homo sapiens) (UniProt P10635); test: Cytochrome P450 family 2 subfamily D member 6 (CYP2D6) small molecule antagonists: luciferase biochemical (cell-free) qHTS assay (AID 1645840); further: nearly all actives have a fitted effect of over 55% in size; further: potency means the concentration at half of the fitted maximal effect
# Cytochrome P450 2D6 (Homo sapiens), sequence (P10635 whole entry, looked up): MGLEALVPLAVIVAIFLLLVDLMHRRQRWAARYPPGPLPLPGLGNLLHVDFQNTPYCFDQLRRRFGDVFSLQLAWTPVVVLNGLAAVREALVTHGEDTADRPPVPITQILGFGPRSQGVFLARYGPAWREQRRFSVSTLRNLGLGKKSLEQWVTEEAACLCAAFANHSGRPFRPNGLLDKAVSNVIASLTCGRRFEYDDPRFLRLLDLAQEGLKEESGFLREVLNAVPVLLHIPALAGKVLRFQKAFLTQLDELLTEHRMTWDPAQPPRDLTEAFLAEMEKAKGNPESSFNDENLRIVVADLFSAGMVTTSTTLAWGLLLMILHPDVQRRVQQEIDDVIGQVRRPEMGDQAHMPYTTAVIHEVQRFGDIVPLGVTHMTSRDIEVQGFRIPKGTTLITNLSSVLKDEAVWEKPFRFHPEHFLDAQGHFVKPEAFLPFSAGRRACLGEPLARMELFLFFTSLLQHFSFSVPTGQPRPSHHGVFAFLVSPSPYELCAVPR
# Procedure, shortened: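 P450-Glo CYP2D6 system: proluciferin substrate converted by enzyme to luciferin, read by luminescence proportional to activity. Enzyme-substrate mix with compound 10 min at room temperature, then NADPH regeneration 1 h before detection reagent.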
# [4] = Cytotoxicity counterscreen for inhibitors of SARS-CoV-2 cell entry (AID 1645845; calls by dose curve; further: nearly all actives have a fitted effect of over 50% in size)
# Procedure, shortened: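 After a 15 min room-temperature ATPLite 1step step, luminescence reflected ATP remaining in HEK293-ACE2 cells exposed to compound for 1 h plus 48 h at 37 C, with percent activity set by cell and no-cell controls.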
# [5] = Primary qHTS to identify inhibitors of SARS-CoV-2 cell entry (AID 1645846; calls by dose curve; further: nearly all actives have a fitted effect of over 45% in size); conditions: activity change, negative = inhibition: at 57.1 µM (top of the series) unless noted
# Procedure, shortened: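 Entry measured by luciferase signal 48 h after adding SARS-CoV-2-S pseudotyped MLV particles to HEK293-ACE2 cells preincubated 1 h with compounds. Normalisation: bald particles and spike particles.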
smiles,measurement,setting,value
Cc1nc2ccccc2c(=O)n1-c1ccccc1Cl,outcome,[1],inactive
same,Potency,[2],27.7 µM (active)
CN1[C@@H]2CC[C@H]1CC(OC(=O)c1cc(Cl)cc(Cl)c1)C2 (stereo partly specified),Potency,[3],0.0436 µM (active)
same,Potency,[2],inactive
CC1COC2(c3ccccc3Cl)c3cc(Cl)ccc3NC(=O)CN12 (stereo unspecified),Potency,[3],11 µM (active)
same,Potency,[2],24.5 µM (active)
same,Potency,[4],inactive
same,Potency,[5],inactive
C=CCOC(Cn1ccnc1)c1ccc(Cl)cc1Cl (stereo unspecified),Potency,[3],2.88 µM (active)
same,Potency,[2],0.683 µM (active)
same,Potency,[4],inactive
O=C(N[C@@H]1N=C(c2ccccc2F)c2cccc3c2N(CC3)C1=O)c1cc2ccccc2[nH]1,Potency,[3],inactive
CN(C)C(=S)SSC(=S)N(C)C,Potency,[2],3.47 µM (active)
O=C1N(c2ccccc2)c2ccccc2C1(Cc1ccncc1)Cc1ccncc1,Potency,[4],inactive
CN1CCN(c2cc3c(cc2F)c(=O)c(C(=O)O)cn3-c2ccc(F)cc2)CC1,Potency,[4],inactive
CC(C)=CCOc1ccc(/C=C/C(=O)c2ccc(OCC=C(C)C)cc2OCC(=O)O)cc1,Potency,[4],inactive
